Pf apPOL block – Pf-apPOL inhibitors, biochemical, fluorescence. Plasmodium falciparum apicoplast DNA polymerase (apPOL). Recombinant Pf-apPOL, molecular beacon fluorescence, 1.5 h. inhibition, % at 10 µM. 0.25% of 210,000 active. AID 1794808, 2022
mHTT-CaM PPI inh – mutant huntingtin-calmodulin interaction inhibitors – biochemical, AlphaScreen, primary screen. AlphaScreen His-mHTT/GST-CaM binding, luminescence. inhibition, % at 15 µM. AID 1671202, 2021. 3.6% of 190,000 active. P42858;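 also: 0% = both proteins with DMSO and 100% = one protein alone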
Starred values were filed as active, the others as inactive; . = not tested or not shown; + = active, no number. Only a selection was taken, and hits are over-represented in it overall. Rule as the data show it: active = inhibition above about 50%; inactive = the rest.

SMILES	Pf apPOL block	mHTT-CaM PPI inh
COc1ccc(C=C2Oc3c(ccc(O)c3CN3CCCC(C)C3)C2=O)c(OC)c1 (stereo not given)	-14	19
Cc1ccc(C2CC(c3ccc(C)c(C)c3)=NN2C(=O)CN(C)C(=O)C2CC2)cc1 (stereo not given)	2	6
CC(C(=O)Nc1nnc(C(F)(F)F)s1)N1C(=O)C2C3C=CC(C3)C2C1=O (stereo not given)	1	0
C[C@H]1C(c2ccccc2)=NN(c2ccccc2)[C@@H]1CO	-5	15
COc1ccc(C(=O)N2CCc3c(c(C(=O)NCc4ccccc4)nn3C)C2)c(OC)c1	-10	51*
COc1ccc(NCc2ccc(C)s2)cc1OC	6	71*
CC(C)Cc1ccc(S(=O)(=O)n2cc([N+](=O)[O-])cn2)cc1	-3	100*
Fc1ccc(-c2nc3ccccc3[nH]2)cc1	-4	-16
CC(C)(C)C1CC=C2C(C#N)=C(N)C(C#N)(C#N)C(c3c[nH]c4ccccc34)C2C1 (stereo not given)	24	98*
COc1ccc(N2CCN(C(=O)CN(C)S(=O)(=O)c3ccc(Cl)cc3)CC2)cc1	89*	17
COc1cccc(C2Nc3ccccc3NC3=C2C(=O)CC(c2ccccc2)C3)c1OC (stereo not given)	8	39
O=C1OC2(CCCCC2)OC(=O)C1=CNc1ccccn1	-12	-6
CCn1cc(-c2nc(C)c(C(=O)Nc3ccc(C)cc3)s2)c2cccnc21	2	-14
Clc1ccc2c(c1)C1C=CCC1C(c1cccc3ccccc13)N2 (stereo not given)	.	65*
COc1cc(/C=C2\CC/C(=C\c3ccc(O)c(OC)c3)C2=O)ccc1O	-3	61*
COc1cc(OC)c2nc(N)sc2c1	.	0
Cc1ccc(C(=O)N2CC=C(C(=O)NC3CC3)CC2)cc1	-2	-4
CCc1nc(N2CCCC2=O)sc1C(=O)N1CCN(c2cccc(C)c2C)CC1	-1	64*
Brc1cccc(CN2CCC(N3CCCCCC3)CC2)c1	70*	-2
COc1cccc(-c2nnc3n2N=C(c2cccc(C(F)(F)F)c2)CS3)c1	0	5
Cc1cc(NS(=O)(=O)c2ccc(NC(=O)C(Cl)(Cl)Cl)cc2)nc(C)n1	86*	-5
CC(C)Cn1cc(C(=O)NC(C)C)c2c3ccccc3n(C)c2c1=O	-1	-2
COc1ccc(C2CC(c3cccc(Br)c3)Nc3ncnn32)cc1OC (stereo not given)	1	39
Oc1c(CN2CCN(Cc3ccc4cccnc4c3O)CC2)ccc2cccnc12	-11	100*
Cc1ccc2c(=O)cc(-c3cccc(F)c3)oc2c1	-4	7
SMILES	Pf apPOL block	mHTT-CaM PPI inh
COc1ccc(CN2CCN(C/C=C/c3ccccc3)CC2)cc1OC	-12	7
CCCN1CCC(=O)N([C@H](COc2ccccc2)c2ccccc2)CC1	-9	22
Cn1ncc(Cl)c1C(=O)NCCCn1cc(Br)cn1	.	-2
Cc1ccnc(Nc2nc(-c3cccs3)cs2)c1	-5	25
COc1ccccc1NC(=O)c1c(NCc2sccc2C)sc2c1CCC2	-20	56*
O=[N+]([O-])c1ccccc1S(=O)(=O)NCCSCc1ccccc1	-8	13
Clc1ccc(-c2csc(Nc3ccccc3)n2)s1	-2	.
CCN1c2cc(C)ccc2-n2cccc2C12CCN(C(=O)Nc1ccc(F)cc1)CC2	-8	48
CN(C)CCNC(=O)Cc1ccc(Cl)cc1	2	-5
O=C1Nc2ccccc2N(O)N1c1ccc(Br)cc1	-3	1
CCCN1CCC(=O)N([C@H](COc2ccccc2)CC(C)C)CC1	-3	7
Cc1ccc(S(=O)(=O)N2CCC(c3ccncc3)CC2)cc1	0	-6
Cc1ccnc(N2CCCC(C(=O)Nc3ccc(S(N)(=O)=O)cc3)C2)n1 (stereo not given)	-4	-3
COCCN=C1Nc2ncccc2NC12CCN(C(=O)c1ccc(C)s1)CC2	-3	7
COc1cc(NC(=O)N2CC3CCCN3c3ccccc32)cc(OC)c1OC (stereo not given)	4	62*
